# Source: PubChem BioAssay
# Mcl-1 Bim block: inhibitors of Bim-Mcl-1 interaction, human | Q07820 | Bead-based flow cytometry, Bim peptide-Mcl-1 binding | inhibition, % at 10 µM | 190,000 tested, 0.1% active | AID 1009; in the data active means inhibition above about 40%
# GLD-1 RNA inh: GLD-1-TGE RNA interaction inhibition (C. elegans). purified GLD-1 + fluorescein TGE RNA, fluorescence polarization. inhibition, % at 5.96 µM. 320,000 tested, 0.44% active. AID 2280;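 active means percent inhibition above a per-plate cutoff, the plate mean of test compounds plus 3 SD, cut at about 30% in these data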
# Target sequence (Q17339 whole entry, looked up): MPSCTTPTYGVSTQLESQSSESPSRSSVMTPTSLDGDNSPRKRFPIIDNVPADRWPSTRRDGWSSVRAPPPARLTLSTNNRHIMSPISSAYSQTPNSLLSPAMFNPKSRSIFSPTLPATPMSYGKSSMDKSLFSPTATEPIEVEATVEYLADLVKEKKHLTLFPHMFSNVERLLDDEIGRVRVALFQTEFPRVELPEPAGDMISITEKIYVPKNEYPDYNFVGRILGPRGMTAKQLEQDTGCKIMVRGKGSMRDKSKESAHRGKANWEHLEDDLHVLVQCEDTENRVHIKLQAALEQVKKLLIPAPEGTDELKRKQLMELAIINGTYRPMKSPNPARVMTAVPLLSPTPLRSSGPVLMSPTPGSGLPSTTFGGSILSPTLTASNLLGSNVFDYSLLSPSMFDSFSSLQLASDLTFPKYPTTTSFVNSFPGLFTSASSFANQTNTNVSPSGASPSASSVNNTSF
# Mcl1-Bid inh: disrupts binding of human Mcl-1 to Bid peptide. TR-FRET Mcl-1/Bid-Dy647 peptide binding, 1536-well. inhibition, % at 21.7 µM. 220,000 tested, 0.97% active. Q07820. AID 1021;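 active means compounds that cut the binding signal by more than half at the single screening dose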;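 further: His-tagged Mcl-1 with europium anti-His antibody binding Bid BH3 peptide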
# MCL1-BIM inh: disrupts human MCL1 binding to BIM-BH3 peptide | 320,000 tested, 0.68% active | inhibition, % at 10.9 µM | Q07820 | GST-MCL1 / FITC-Bim-BH3 fluorescence polarization | AID 2057;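 active means inhibition above the mean inhibition of all tested compounds plus 3 SD, set per campaign, cut at about 40% in these data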;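 further: higher means more loss of mP so more displacement of Bim peptide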
# Mcl1-Noxa inh: Mcl-1/Noxa interaction inhibition. Q07820. TR-FRET Mcl-1/Noxa peptide binding, 2 h. inhibition, % at 21.7 µM. 220,000 tested, 1.5% active. AID 1022;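 active means compounds that cut the protein-peptide binding signal by more than 50% relative to plate controls in a single-dose test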;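 further: His-tagged Mcl-1 with rhodamine Noxa BH3 peptide and terbium anti-His antibody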
# Bcl-xL primary: blocks human Bcl-xL binding to Bim BH3 peptide | GST-Bcl-xL / FITC-Bim BH3 peptide fluorescence polarization | inhibition, % at 10.9 µM | 320,000 tested, 0.7% active | AID 2129;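 active means inhibition above the mean of all tested compounds plus 3 SD, cutoff set per campaign, cut at about 30% in these data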;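 further: inhibitors lower millipolarization by displacing the labeled peptide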
# BCLXL inh confirm: Bcl-xL (human) inhibition, MCL1 counter-screen confirmation. shares compounds with MCL1-BIM inh. GST-Bcl-xL / FITC-Bim BH3 peptide FP binding. inhibition, % at 10.9 µM. 1,700 tested, 54% active. AID 2166;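 active means inhibition above a cutoff equal to the mean inhibition of all tested compounds plus 3 SD, cut at about 30% in these data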
# MCL1 BIM confirm: confirmation of human MCL1 and BIM-BH3 interaction inhibitors; shares compounds with MCL1-BIM inh; GST-MCL1 / FITC-Bim-BH3 fluorescence polarization; inhibition, % at 10.9 µM; 1,700 tested, 61% active; AID 2168;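 active means inhibition above the average of all tested compounds plus 3 SD, cut at about 40% in these data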
# Numbers stand for hits; 0 = inactive; - = no result given; + = active, no number; ! = a repeat was not active. Rows were chosen to be rich in hits. Some 2.3% of all compounds tested hit in one or more screens of this group.
SMILES,Mcl-1 Bim block,GLD-1 RNA inh,Mcl1-Bid inh,MCL1-BIM inh,Mcl1-Noxa inh,Bcl-xL primary,BCLXL inh confirm,MCL1 BIM confirm
CCOC(=O)c1ccccc1NC(=O)N1CCn2c(C)ccc2C1CC (stereo not given),0,33,0,63,0,62,35,0
N#CCc1cnc2ccccc2n1,-,60,0,76,0,82,0,0
CC1Cc2cc(S(=O)(=O)NCCC(=O)N(C)Cc3ccccc3)ccc2N1C(=O)C1CC1 (stereo not given),-,0,-,0,-,0,-,-
CCNc1ccc2noc3c2c1C(=O)c1ccccc1-3,0,192,88,+,0,175,184,+
c1coc(-c2nnc(-c3ccco3)nn2)c1,-,0,-,75,-,43,39,68
Cc1ccc(CNC(=O)Cc2ccc(-n3cccc3)cc2)cc1,0,0,0,0,0,0,-,-
O=c1c2cnn(-c3ccccc3)c2nc(-c2cccs2)n1-c1ccc(Cl)cc1,0,0,0,0,0,0,-,-
c1ccc2[nH]c3cc4ncnc4cc3nc2c1,0,+,0,+,0,+,+,+
Cc1cc(C)c(C(=O)O)c(CC(C)(C)C(=O)O)c1,-,0,0,0,0,0,-,-
NC(=O)c1c(NC(=O)C2CC=CCC2C(=O)O)sc2c1CCCCC2 (stereo not given),-,0,-,40.8,-,0,0,0
CCOC(=O)C1=C(CSc2nc3c(cc2C#N)CN(C)CC3)OC(N)=C(C#N)C1c1ccccc1 (stereo not given),0,0,0,85,0,68,0,0
N#C/C(=C\c1ccc[nH]1)C(=O)Nc1ccccc1Cl,-,0,-,47,-,52,0,0
COc1ccc(C)cc1N(CC(=O)NCCSCc1cccc(Cl)c1)S(C)(=O)=O,-,0,-,0,-,0,-,-
O=c1ccc2cc3c4c(c2o1)CCCN4CCC3,0,89,0,105,0,97,155,182
Cc1ccc(N=Cc2c(O)ccc3ccccc23)cc1F,0,0,0,0,0,0,-,-
Cc1cccn2c(=O)c(C=C(C#N)C#N)c(N3CCN(C)CC3)nc12,-,0,-,53,-,58,0,0
Cc1ccc(S(=O)(=O)NC2CCSC2=O)cc1C (stereo not given),-,0,-,0,-,0,-,-
COc1cc(OC)cc(C(=O)N[C@H](C(=O)NCc2ccccc2)C(C)C)c1,-,0,-,0,-,0,-,-
O=C(Cc1ccccc1)NCCc1ccc(Cl)cc1Cl,0,0,0,0,0,0,-,-
COc1cc(/C=C/C(=O)CC(=O)/C=C/c2ccc(O)c(OC)c2)ccc1O,0,0,0,57,51,0,0,0
CCc1cc[n+](-c2nc([O-])sc2C=O)cc1,0,99,0,136,0,122,83,119
N#C/C(=C\c1ccccc1)C(=O)Nc1ccccn1,-,0,-,0,-,0,-,-
CC(C)CN1C2CCCC1CC(NC(=S)NCc1ccco1)C2 (stereo not given),0,0,0,0,0,0,-,-
CC1=C(C#N)C(=O)OC(C)(C)C1,0,62.8,0,100.3,0,85.7,34.6,49.7
CCC(=O)Oc1ccc2c(c1)O/C(=C\c1ccco1)C2=O,-,89.0,0,117.9,0,111.5,46.8,76.1
SMILES,Mcl-1 Bim block,GLD-1 RNA inh,Mcl1-Bid inh,MCL1-BIM inh,Mcl1-Noxa inh,Bcl-xL primary,BCLXL inh confirm,MCL1 BIM confirm
O=C(NCCN1CCN(C(=O)c2ccc(F)cc2)CC1)c1ccc(F)cc1,-,0,-,0,-,0,-,-
Cc1cccc(N2CC(C(=O)NCCC3=CCCCC3)CC2=O)c1C (stereo not given),-,0,-,0,-,0,-,-
Cc1ccc(NC(=O)COC(=O)[C@H](C)N2C(=O)C3CC=CCC3C2=O)cc1S(=O)(=O)N(C)C (stereo not given in full),0,0,0,0,0,0,-,-
O=C(Oc1ccc2c(c1)O/C(=C\c1ccncc1)C2=O)c1cccs1,-,83.8,0,81.8,0,78.3,34.5,45.9
O=C(O)c1cc(-c2ccco2)nc2ccc(Br)cc12,0,68!,0,141!,84!,96!,45,89
COc1ccc(N(CC(=O)NCCSc2ccc(C)cc2)S(=O)(=O)c2ccccc2)c(OC)c1,-,0,-,0,-,0,-,-
CSc1nc(N)nc(C(C)C)n1,-,0,0,66.4,0,0,0,0
COc1ccc2ccccc2c1C(O)c1nccn1C (stereo not given),0,145,0,+,0,173,164,197
CC(C)CCOCC1CC2(CC(C)(c3csc(N)n3)OC2=O)C(=O)O1 (stereo not given),0,0,0,168,0,0,0,0
COc1nnc(-c2ccc(C)c(S(=O)(=O)NC(C)(C)CO)c2)c2ccccc12,-,0,-,0,-,0,-,-
CC1(C)CC(=O)C(N=Nc2cc3c(cc2[N+](=O)[O-])OCCO3)=C(O)C1,0,0,0,0,0,0,-,-
O=S(=O)(Nc1cccnc1)c1cccc(Cl)c1,0,0,0,0,0,0,-,-
CCN(CC)C(=O)C1c2ccccc2Oc2ccccc21,-,168.7,-,+,-,194.5,90.5,125.5
CN1CCN(/N=C/c2c3ccccc3c(Cl)c3ccccc23)CC1,0,77,0,127,0,111,0,0
CC(C)=CCc1c(O)c(CC=C(C)C)c2c(c1O)-c1cc(O)c(O)cc1CC2,-,0,-,55,-,0,41,76
CNC(=O)C(=O)NCCC1CCCCN1S(=O)(=O)c1cccs1 (stereo not given),-,0,-,0,-,0,-,-
N#Cc1ccccc1OCC(=O)NNC(=O)CNC(=O)c1ccc(Br)o1,-,0,-,-,-,-,-,-
Cc1c(C(=O)Nc2ccccn2)sc2nc3n(c(=O)c12)CCC3,-,0,-,0,-,0,-,-
Cc1cc2nc3c(=O)[nH]c(=S)[nH]c3nc2cc1NC(=O)C(F)(F)F,-,185,-,+,-,+,185,197
CC(=O)C1=C(c2ccccc2)NC(=O)NC1c1ccc(O)c(O)c1 (stereo not given),0,0,0,81.2,0,0,0,0
COc1ccc(NC(=O)c2cc(S(=O)(=O)N3CCCC3)c[nH]2)cc1,-,0,-,107.6,-,0,0,0
CCN(CC(=O)Nc1c(F)cccc1F)C(=O)CNC(=O)c1ccc(Br)o1,-,0,-,0,-,0,-,-
NC(=O)C1CCN(C(=O)C2(NC(=O)Nc3cccc(F)c3)CCCCC2)CC1,-,0,-,0,-,0,-,-
CC(C)(C)CN1CCNC(=O)C1CC(=O)NCCN1CCCc2ccccc21 (stereo not given),0,0,0,0,0,0,-,-
CCOC(=O)c1c(OCC)[nH]c2c1cc(O)c1ccccc12,0,0,0,42,75,0,56,73
N#CCCN1CCCc2cc(N=Nc3ccc(C(F)(F)F)cc3)ccc21,-,0,0,0,0,0,-,-
